In the supplement of paper PMC5919970:
Where a name gives a salt, the structure may show the parent alone. Over roughly 2,000 compounds, “fractional viability relative to vehicle” has its median near 0.91; the lowest 2% begin near 0.045. The list comes from a sample in which the lowest values are over-represented; it also holds similar structures and randomly drawn compounds.

Tested on: TYKNU
Assay: fractional viability relative to vehicle; TYKNU is a high-grade serous ovarian cancer line; higher = less growth inhibition
Settings: 72 h
Method in brief: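 Drug treatment lasted 72 h, with cells grown at 37 °C in 5% CO2 in RPMI 1640 supplemented with 10% FBS. Beforehand, TYKNU control cells or their lentiCRISPRv2 knockout derivatives had been seeded at 500 cells per well into drug-stamped 384-well plates carrying a ~2100-compound library at 2 or 10 μM, in duplicate. Viability came from Cell Titer Glo luminescence, with averaged duplicate treatment wells normalised to duplicate control wells in the same plate position.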

[1] = 2uM, genotype: DNM1L knockout (sgDNM1L #1)
[2] = 2uM, genotype: sgCTRLA1 (non-targeting control)
[3] = 10uM, genotype: DNM1L knockout (sgDNM1L #1)
[4] = 10uM, genotype: sgCTRLA1 (non-targeting control)

Row | SMILES | fractional viability [1] | fractional viability [2] | fractional viability [3] | fractional viability [4]
1 | O=C(NC[C@H](O)CO)c1ccncc1Nc1ccc(I)cc1F | 0.333 | 0.318 | 0.212 | 0.205
2 | CCCSc1nc(N[C@@H]2C[C@H]2c2ccc(F)c(F)c2)c2nnn([C@@H]3C[C@H](OCCO)[C@@H](O)[C@H]3O)c2n1 [Ticagrelor] | 0.944 | 1.12 | 0.492 | 0.903
3 | CCN(CC)C(=S)SSC(=S)N(CC)CC [Disulfiram] | 0.456 | 0.291 | 0.0708 | 0.0241
4 | CC(=O)N1c2ccc(-c3ccc(C(=O)O)cc3)cc2[C@H](Nc2ccc(Cl)cc2)C[C@@H]1C | 0.281 | 0.395 | 0.237 | 0.208
5 | CNCc1ccc(C)c(NC(=O)c2ccc(Nc3nc(-c4ccccc4)c4ccccc4n3)cc2)c1 | 0.752 | 1.03 | 0.0487 | 0.0706
6 | Cc1cc(Nc2ccc(NC(=O)c3ccc(Nc4ccnc5ccccc45)cc3)cc2)nc(N)n1 | 0.0197 | 0.0121 | 0.0121 | 0.00969
7 | CC(=O)Nc1ccc(C(=O)Nc2ccccc2N)cc1 [CI994 (Tacedinaline)] | 0.966 | 0.965 | 0.456 | 0.675
8 | COc1cc(OC)c2c(=O)[nH]c(-c3cc(C)c(OCCO)c(C)c3)nc2c1 | 1.15 | 1.12 | 0.973 | 1.03
9 | CN(C)CCNC(=O)c1cccn2c(=O)c3cc4ccccc4cc3nc12 | 0.389 | 0.417 | 0.107 | 0.0609
10 | Cc1cnc(Nc2ccc(OCCN3CCCC3)cc2)nc1Nc1cccc(S(=O)(=O)NC(C)(C)C)c1 | 0.352 | 0.378 | 0.0362 | 0.0573
11 | Cc1cnc(Nc2ccc(N3CCN(C)CC3)cc2)nc1Nc1cccc(S(=O)(=O)NC(C)(C)C)c1 | 0.363 | 0.472 | 0.0682 | 0.0804
12 | C=CC(=O)Nc1cccc(Nc2nc(Nc3ccc(OCCOC)cc3)ncc2F)c1 | 0.626 | 0.721 | 0.273 | 0.297
13 | Cc1nc(Nc2cnn(C3CCNCC3)c2)nc2c1N(C)C(=O)c1cc3ccccc3cc1N2C | 0.723 | 0.802 | 0.376 | 0.51
14 | CCN(CC)CCOc1ccc(C(=C(Cl)c2ccccc2)c2ccccc2)cc1 [Clomifene citrate] | 0.751 | 1.08 | 0.178 | 0.479
15 | O=S(=O)(NCCSSCCNS(=O)(=O)c1cc(Cl)ccc1Cl)c1cc(Cl)ccc1Cl | 0.891 | 0.899 | 0.197 | 0.43
16 | Cc1cc(Nc2ncc(Cl)c(Nc3ccccc3S(=O)(=O)C(C)C)n2)c(OC(C)C)cc1C1CCNCC1 | 0.612 | 0.403 | 0.026 | 0.0128
17 | CN1CCN(Cc2ccc(Nc3ncc(Cl)c(Nc4ccccc4S(=O)(=O)N(C)C)n3)cc2)CC1 | 0.22 | 0.229 | 0.234 | 0.18
18 | O=C(O)c1cc2cccc([N+](=O)[O-])c2[nH]1 | 0.859 | 1.09 | 0.957 | 0.802
19 | CCCCNc1ncc2c(-c3ccc(CN4CCN(C)CC4)cc3)cn([C@H]3CC[C@H](O)CC3)c2n1 | 0.322 | 0.41 | 0.0773 | 0.0599
20 | C=CCc1cccc(/C=N/NC(=O)CN2CCN(Cc3ccccc3)CC2)c1O | 0.604 | 0.671 | 0.277 | 0.27

Row | SMILES | fractional viability [1] | fractional viability [2] | fractional viability [3] | fractional viability [4]
21 | Cc1[nH]nc2ccc(-c3cncc(OC[C@@H](N)Cc4ccccc4)c3)cc12 | 0.23 | 0.212 | 0.137 | 0.0399
22 | CC[C@H]1OC(=O)C[C@@H](O)[C@H](C)[C@@H](O[C@@H]2O[C@H](C)[C@@H](O)[C@H](N(C)C)[C@H]2O)[C@@H](CCN2C[C@H](C)C[C@H](C)C2)C[C@@H](C)C(=O)/C=C/C(C)=C/[C@@H]1CO[C@@H]1O[C@H](C)[C@@H](O)[C@@H](OC)[C@H]1OC [Tilmicosin] | 2.22 | 1.13 | 1.49 | 1.11
23 | CC(/C=C1\SC(=S)N(CC(=O)O)C1=O)=C\c1ccccc1 [Epalrestat] | 0.92 | 1.11 | 0.89 | 1.03
24 | CCOC(=O)[C@H]1O[C@@H]1C(=O)N[C@@H](CC(C)C)C(=O)NCCC(C)C [Aloxistatin] | 0.853 | 0.91 | 0.817 | 0.78
25 | Cc1c[nH]c(/C=C2\C(=O)Nc3ccccc32)c1CCC(=O)O | 0.91 | 0.936 | 0.874 | 0.784
26 | CC(C)NCC(O)COc1cccc2ccccc12 (stereo unspecified) [Propranolol HCl] | 0.866 | 1.12 | 0.82 | 1.1
27 | CC(C)(Cc1ccc2ccccc2c1)NC[C@@H](O)COc1cccc(Cl)c1C#N | 0.854 | 1.1 | 0.585 | 0.0354
28 | CC(C)(C)NCC(O)COc1cccc2c1CCC(=O)N2 (stereo unspecified) [Carteolol HCl] | 0.876 | 1.16 | 0.838 | 1.14
29 | NCc1c[nH]c(=S)n1[C@H]1CCc2c(F)cc(F)cc2C1 [Nepicastat (SYN-117) HCl] | 0.973 | 1.11 | 0.953 | 0.993
30 | NC1=N[C@@](c2cccc(-c3cncnc3)c2)(c2ccnc(C(F)F)c2)c2cccc(F)c21 | 0.851 | 1.01 | 0.765 | 0.736
31 | CCCc1cc2c(N3CCN(C4=NCC(C)(C)S4)CC3)ncnc2s1 [MI-2 (Menin-MLL Inhibitor)] | 0.919 | 0.869 | 0.747 | 0.665
32 | CCOC(=O)c1cnc2ccc(-c3cncc(NS(=O)(=O)c4ccccc4)c3)cn12 | 0.176 | 0.171 | 0.183 | 0.108
33 | O=C(c1ccccc1)c1ccc2nc(NC(=O)c3csc(C4CCN(c5ncnc6ccsc56)CC4)n3)[nH]c2c1 | 0.749 | 1.15 | 0.481 | 0.328
34 | CC(C)OC(=O)C1=CN(C(=O)c2ccc(F)c(F)c2)CC(C)(C)c2c1[nH]c1ccccc21 | 0.991 | 1.05 | 0.865 | 0.965
35 | CO[C@@H](C(=O)N1Cc2[nH]nc(NC(=O)c3ccc(N4CCN(C)CC4)cc3)c2C1)c1ccccc1 | 0.503 | 0.521 | 0.486 | 0.427
36 | CN1CCN(c2ccc(C(=O)Nc3n[nH]c4ccc(Cc5cc(F)cc(F)c5)cc34)c(NC3CCOCC3)c2)CC1 [Entrectinib (RXDX-101)] | 0.597 | 0.771 | 0.0511 | 0.0303
37 | CCc1cccc(CC)c1NC(=O)N1Cc2[nH]nc(NC(=O)c3ccc(N4CCN(C)CC4)cc3)c2C1 | 0.538 | 0.711 | 0.359 | 0.462
38 | OCc1ccc(O[C@@H]2O[C@H](CO)[C@@H](O)[C@H](O)[C@H]2O)cc1 [Gastrodin] | 0.926 | 1.16 | 0.853 | 1.06
39 | COc1ccc(-c2nc3cc(C4=NNC(=O)CC4C)ccc3[nH]2)cc1 (stereo unspecified) [Pimobendan] | 1.1 | 1.05 | 0.55 | 0.472
40 | CN1C(C(=O)Nc2ccccn2)=C(O)c2sc(Cl)cc2S1(=O)=O [Lornoxicam] | 1.04 | 1.22 | 0.894 | 0.996

Row | SMILES | fractional viability [1] | fractional viability [2] | fractional viability [3] | fractional viability [4]
41 | Cc1cc(N2CCOCC2)cc2[nH]c(-c3c(NC[C@@H](O)c4cccc(Cl)c4)cc[nH]c3=O)nc12 | 0.488 | 0.845 | 0.35 | 0.472
42 | C=C1C(=O)O[C@H]2[C@H]1CC/C(C)=C/CC[C@@]1(C)O[C@@H]21 [(-)-Parthenolide] | 0.336 | 0.595 | 0.0299 | 0.0264
43 | C=C1C(=O)O[C@@H]2/C=C(\C)CC/C=C(\C)CC[C@@H]12 [Costunolide] | 0.946 | 1.05 | 0.226 | 0.249
44 | CN(C)CCc1c[nH]c2ccc(CS(=O)(=O)N3CCCC3)cc12 [Almotriptan Malate] | 1.02 | 1.18 | 0.947 | 1.02
45 | CC(C)(O)CC[C@@H](O)[C@](C)(O)[C@H]1CC[C@@]2(O)C3=CC(=O)[C@@H]4C[C@@H](O)[C@@H](O)C[C@]4(C)[C@H]3CC[C@]12C [20-Hydroxyecdysone] | 1.04 | 1.1 | 0.84 | 1.02
46 | COc1cc2nc(N3CCN(C(=O)C4COc5ccccc5O4)CC3)nc(N)c2cc1OC (stereo unspecified) [Doxazosin Mesylate] | 1.18 | 1.11 | 1.07 | 0.931
47 | COC(=O)c1ccc2c(c1)[nH]c1ncnc(NCCCN3CCCCC3)c12 | 0.884 | 1.05 | 0.929 | 0.811
48 | COc1cc2c(NC3CCN(CC4CCCCC4)CC3)nc(N3CCCN(C(C)C)CC3)nc2cc1OCCCN1CCCCC1 | 0.657 | 0.723 | 0.0227 | 0.00884
49 | COc1cc2nc(N3CCN(C(=O)C4CCCO4)CC3)nc(N)c2cc1OC (stereo unspecified) [Terazosin HCl] | 1.17 | 1.16 | 1.07 | 0.97
50 | COc1cc2nc(N3CCCC3)nc(NCCCCCN3CCCC3)c2cc1OC | 0.426 | 0.543 | 0.0312 | 0.0156
51 | COc1cc(OC)c(C(=O)CCCN2CCCC2)c(OC)c1 [Buflomedil HCl] | 0.912 | 1.1 | 0.825 | 1.03
52 | COc1cc2nc(N3CCCN(C)CC3)nc(NC3CCN(Cc4ccccc4)CC3)c2cc1OC | 0.474 | 0.548 | 0.0331 | 0.0181
53 | COc1cc(Nc2c(C#N)cnc3cc(OCCCN4CCN(C)CC4)c(OC)cc23)c(Cl)cc1Cl [Bosutinib (SKI-606)] | 0.41 | 0.574 | 0.138 | 0.111
54 | c1coc(CNc2ncnc3[nH]cnc23)c1 [Kinetin] | 1.01 | 1.01 | 0.361 | 0.431
55 | Cc1nn(C)c2c1C(c1ccc(C(F)(F)F)cc1)C(C#N)=C(N)O2 (stereo unspecified) | 0.924 | 1.08 | 0.886 | 0.86
56 | OC(CN1CCN(c2cccc(Cl)c2)CC1)C(c1ccccc1)c1ccccc1 (stereo unspecified) | 0.96 | 1.02 | 0.831 | 1.05
57 | Cc1cc(C(O)=C2C(=O)C(=O)N(CCCN3CCOCC3)C2c2ccncc2)ccc1OCc1ccccc1 (stereo unspecified) | 0.77 | 0.984 | 0.802 | 0.726
58 | NC(=O)C(c1ccccc1)(c1ccccc1)[C@@H]1CCN(CCc2ccc3c(c2)CCO3)C1 [Darifenacin HBr] | 0.951 | 1.21 | 0.794 | 0.953
59 | C=C[C@]1(C)C[C@@H](OC(=O)CSC(C)(C)CNC(=O)[C@H](N)C(C)C)[C@]2(C)[C@H](C)CC[C@]3(CCC(=O)[C@H]32)[C@@H](C)[C@@H]1O [Valnemulin HCl] | 0.403 | 0.236 | 0.385 | 0.238
